Screening results (PubChem)
Only some compounds are listed: those with a hit (about 8% of all), similar ones and a draw of the others.
KB-3-1 cytotox: kills parental KB-3-1 adenocarcinoma cells. KB-3-1 viability, CellTiter-Glo ATP luminescence, 72 h. Potency, µM (series often up to 46.1 µM), hits mostly cytotoxic. 400,000 tested, 1.4% active; further: nearly all actives have a fitted effect of over 60% in size
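Cytotoxicity measured as CellTiter-Glo luminescence after 72 h at 37 C. Compound titrations were pinned onto drug-naive KB-3-1 parental adenocarcinoma cells grown in DMEM with 10% FBS, and normalized data fitted to concentration-response curves.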
HT1080NT lethal: kills 2HG-producing HT-1080-NT fibrosarcoma cells; HT-1080-NT fibrosarcoma viability, CellTiter-Glo ATP luminescence, 48 h; Potency, µM (series often up to 46.1 µM), most hits filed as cytotoxic; 360,000 tested, 1.6% active; AID 686970;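 further: NT is the 2HG producing partner of a matched IDH1 knockdown line; nearly all actives have a fitted effect of over 55% in size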
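Fibrosarcoma NT cells, 750 per well in 5% FBS RPMI, were exposed to compound for 48 hours. Viability: CellTiter-Glo luminescence.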
KB-V1 MDR tox: kills drug-selected multidrug resistant KB-V1 cells. KB-V1 MDR cells viability, CellTiter-Glo, 72 h. 400,000 tested, 3.4% active. Potency, µM (titrated, usually from 46.1 µM), hits mostly cytotoxic. AID 1347076; further: nearly all actives have a fitted effect of over 60% in size
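Luminescent ATP read-out (CellTiter-Glo, 10 min) measures survival of drug-selected KB-V1 MDR cells after 72 h, 37 degrees C compound exposure. Medium: phenol-red-free DMEM, 10% FBS. Values from fitted concentration-response curves.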
HT1080 IDH1KD tx: toxicity to HT-1080 IDH1 knockdown cells (counter line); HT-1080 IDH1 knockdown viability, ATP luminescence, 48 h; Potency, µM (top dose mostly 46.1 µM), hits mostly cytotoxic; 360,000 tested, 2% active
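% activity derives from luminescence (CellTiter-Glo), normalised to DMSO and no-cell wells. HT-1080-IDH1KD cells, 750/well, had 48 h compound exposure at 37 °C.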
SW480 rerep: induces DNA re-replication in SW480 colon adenocarcinoma cells; SW480 DNA re-replication, Hoechst DNA content imaging, 48 h; Potency, µM (doses to about 46.1 µM), usual class: activators; 340,000 tested, 1.8% active; AID 624297; further: nearly all actives have a fitted effect of over 55% in size
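Compounds, transferred as 23 nL by pin tool, were incubated with cells for 48 hr; DNA content per nucleus was then quantified by Hoechst staining and fluorescence plate imaging.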
MCF10A rerep: induces DNA re-replication in MCF 10a normal breast cells. AID 624296. 350,000 tested, 2.9% active. MCF 10A DNA re-replication, Hoechst nuclear intensity, 48 h. Potency, µM (titrated, usually from 46.1 µM), most hits filed as activators; further: nearly all actives have a fitted effect of over 50% in size
Numbers stand for hits; i = inactive; ? = inconclusive; nt = not tested or not shown; ! = not confirmed by another sample; [ ] = another dose, or the depositor's remark. The call rests on the fitted dose curve; in most records, active means well fitted curve in the direction sought with a large enough effect; inconclusive means small, poorly fitted or top-dose-only effect, or another doubt; inactive means no such curve, though single readings can be large; an effect the other way counts as inactive or inconclusive.

SMILES | KB-3-1 cytotox | HT1080NT lethal | KB-V1 MDR tox | HT1080 IDH1KD tx | SW480 rerep | MCF10A rerep
CN(C)CCCNc1nc2cc(-c3ccc(F)cc3)sc2c(=O)n1C | i | ? | i | 16µM | nt | nt
CCCCN(CC)S(=O)(=O)c1ccc(C(=O)N(CCCN(C)C)c2nc3cc(C)cc(C)c3s2)cc1 | ? | 21µM | 26µM | ? | i | i
Oc1cccc(C(O)CNCc2ccc(OCc3ccc(Cl)cc3Cl)cc2)c1 (stereo not drawn) | i | 23µM | ? | 16µM | ? | 15µM
C[C@H](NC(=O)c1nc[nH]c1C(=O)NCCCCCNC(=O)OC(C)(C)C)C(=O)OC(C)(C)C | i | i | 23µM | i | i | i
CCC1CCCCN1S(=O)(=O)c1ccc(NC(=O)c2cccnc2)cc1 (stereo not drawn) | i | i | i | i | i | i
CCC(c1nnnn1-c1ccc2c(c1)OCCO2)N1CCN(c2ncccn2)CC1 (stereo not drawn) | i | i | i | i | nt | nt
CCc1ccccc1NC(=O)CSc1nc2n[nH]c(C)c2c(=N)n1-c1cccc(OC)c1 | i | i | 8.2µM | ? | i | ?
N=c1c(C(=O)NCc2ccc(F)cc2)cc2c(=O)n3ccccc3nc2n1Cc1ccco1 | i | i | ? | i | ? | 6.5µM
CCCCCCCCCCCCCCCC[n+]1ccc(/C=N/O)cc1 | 2.9µM | 21µM | i | 23µM | 21µM | 2.6µM
O=C(c1ccc2c(=O)n(Cc3ccccc3)c(=S)[nH]c2c1)N1CCOCC1 | i | i | i | i | i | i
COC(=O)c1c(C)[nH]c(C(=O)C(C)OC(=O)c2c(C)noc2C)c1C (stereo not drawn) | i | i | ? | i | i | i
CC12CCC(=O)C=C1CCC1C2C(O)CC2(C)C(c3csc(N)n3)CCC12 (stereo not drawn) | i | 6.5µM | ? | ? | i | ?
CCOc1c(Br)cc(CNCc2cccs2)cc1OC | i | i | i | i | i | i
O=C1/C(=C/c2ccc([N+](=O)[O-])cc2)C=C(c2ccccc2)N1c1ccc(O)cc1 | ? | i | 5.8µM | ? | ? | 18µM
CC(Oc1ccccc1)C(=O)Nc1ccc(C(N)=O)cc1 (stereo not drawn) | i | i | i | i | i | ?
CCOC(=O)c1c(CC(C)C)csc1/N=C/C1C(=O)CCCC1=O | i | ? | i | ? | 16µM | ?
COc1ccc(CN2CCc3cc(OC)c(OC)cc3C2)cc1O | ? | i | 16µM | i | i | ?
CCC(=O)Nc1nc(CC(=O)Nc2ccccc2OC)cs1 | i | i | i | i | i | i
COc1ccc([N+](=O)[O-])cc1NC(=O)C(C)OC(=O)Cc1ccc(OC)c(OC)c1 (stereo not drawn) | i | i | 15µM | i | i | i
O=C1CC(c2ccco2)CC2=C1C(c1ccccc1)n1nc(C(F)(F)F)nc1N2 (stereo not drawn) | i | i | i | i | i | ?
O=c1c2c3c(sc2n(CCN2CCCCC2)c(=O)n1Cc1ccco1)CCCCC3 | i | ? | ? | ? | ? | 13µM
CC(Oc1ccc2c3c(c(=O)oc2c1)CCCC3)C(=O)NCc1cccnc1 (stereo not drawn) | i | i | i | i | i | i
CC1CCc2cc(F)ccc2N1C(=O)CCC(=O)O (stereo not drawn) | i | i | i | i | i | i
COc1ccccc1-c1nnc(SCC(=O)NCc2c(C)c(Cl)cc(C(C)C)c2O)o1 | i | ? | ? | 15.8µM | i | i
CC(C)CC(=O)Nc1nc(-c2ccc(S(=O)(=O)N3CCOCC3)cc2)cs1 | i | ? | ? | i | i | ?
SMILES | KB-3-1 cytotox | HT1080NT lethal | KB-V1 MDR tox | HT1080 IDH1KD tx | SW480 rerep | MCF10A rerep
O=C1[C@@H](Oc2ccccc2)[C@@H](c2cnc3ccccc3c2)N1c1ccccc1 | i | ? | i | 21µM | ? | ?
COc1ccc(N(CC(=O)NCCSCc2ccccc2C)S(=O)(=O)c2ccccc2)cc1 | ? | ? | 15µM | ? | i | ?
Cc1cc(Cl)c2c(c1)[C@]1(C(=O)N2)[C@@H]2C(=O)N(Cc3ccccc3)C(=O)[C@@H]2[C@@H]2CCCN21 | ? | ? | ? | ? | i | i
Cc1cc2cc(C)c(NCCNC(=O)c3ccccc3)nc2cc1C | i | i | i | i | i | i
COCCNC(=O)c1cc2c(=O)n(C)c3ccccc3c2n1C | i | i | ? | i | i | i
CNC(=S)N1N=C(c2ccc(C)cc2)CC1c1cc(OC)ccc1OC (stereo not drawn) | 12µM | ? | ? | 21µM | ? | ?
CCN1C(=O)C(Cc2nc3ccccc3c(=O)n2-c2ccccc2)c2ccccc21 (stereo not drawn) | i | i | 4.1µM | i | i | i
CCOC(=O)Nc1cc2c(C)cc(=O)oc2cc1C | i | i | i | i | i | i
COc1ccc2[nH]c(=O)c(CN(Cc3ccccc3OC)Cc3nnnn3CC3CCCO3)cc2c1 (stereo not drawn) | i | i | ? | i | i | i
C=CCn1nc([N+](=O)[O-])nc1Sc1cccc2cccnc12 | ? | ? | 8.2µM | ? | 3.26µM | ?
COc1ccc([C@H]2CC(=O)C=C(c3cc(Cl)ccc3C)C2)cc1 | i | i | i | i | i | ?
COc1cc(C2C(C(C)=O)=C(O)C(=O)N2c2ccc(Br)cn2)ccc1O (stereo not drawn) | i | i | i | i | i | i
Cc1ccc(CNC(=O)CSc2nc3ccsc3c(=O)n2Cc2ccc(C(=O)O)cc2)cc1 | i | i | ? | i | i | 0.65µM
Cc1ccc(CNC(=O)C2CCN(S(=O)(=O)c3ccc4c(c3)OCCCO4)CC2)cc1 | i | i | ? | i | i | i
CCOC(=O)c1cc2c(=O)n3ccccc3nc2n(C(C)C)c1=NC(=O)c1ccco1 | i | i | ? | i | 7.31µM | 7.31µM
COc1ccc2oc(=O)c(-c3nc(C)cs3)cc2c1 | ? | i[9.24 µM] | i | i | i | i
CCN(CC)S(=O)(=O)c1ccc(N2CCOCC2)c(NC(=O)CN2C(=O)NC(C)(c3ccccc3)C2=O)c1 (stereo not drawn) | i | i | ? | i | ? | i
O=C(Cn1cc(C(F)(F)F)ccc1=O)N/N=C/c1cccc(Cl)c1Cl | i | i | i | i | i | i
Cc1nc(Nc2ccccc2F)c2oc3ccccc3c2n1 | i | i | i | i | i | i
O=C(Nc1ccc(S(=O)(=O)N2CCOCC2)cc1)c1ccc(CN2CCc3ccccc3C2)cc1 | ? | ? | 2.9µM | 21µM | i[9.22 µM] | ?
CO/N=C/c1ccc(N2CCOCC2)c([N+](=O)[O-])c1 | i | i | i | i | i | i
CCNC(=S)Nc1ccc(N(c2ccccc2)C(C)C)cc1 | 20.6µM | ? | 13µM | ? | i | ?
CCCCCCCCNC(C)C(O)c1ccc(SC(C)C)cc1 (stereo not drawn) | i | 23.1µM | 16.4µM | ? | ? | 23.7µM!
